PubChem BioAssay (NCI)
About 83,000 compounds went through this panel and 20% of them were active in at least one assay; those are over-represented in the sample as a whole.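 The endpoint reported here, percent growth, reads 100 for growth as untreated, 0 for no net growth and -100 for all cells dead.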 A number with no mark means an inactive call. Activity calls are given as the source filed them. How the source made its calls: active means growth percent below 10; inactive means the rest.

Test system: MDA-MB-468 breast
Assay: NCI-60 one-dose screen, 48 h (100 = growth as untreated, 0 = no growth, -100 = all killed)
Conditions: 10 µM unless noted

Question: Which growth does the source give for `CCOC(=O)c1cnn(CC(O)CC)c1NC(=O)NCc1ccccc1C(F)(F)F` (stereo not given) here?
Answer: 106%

Question: For `COCCn1cc(-c2nc(-c3cccnc3)cs2)c2cc(F)ccc21`, which growth is on record?
Answer: 100%

Question: `COc1cc2c(cc1-c1c(C)noc1C)ncc1nc(-c3ccccn3)n([C@H](C)COC(F)F)c12` was tested. Which growth did it give?
Answer: 46.5%

Question: How did the growth turn out when `COc1cc(C2CC(c3cccc(Nc4ccncc4)c3)=NN2c2ccccc2)cc(OC)c1OC` (stereo not given) was run?
Answer: 25.8%

Question: Which growth does the source give for `CN1CCN(CC(=O)N(C)c2ccc(N=C(c3ccccc3)c3c(O)[nH]c4ccc([N+](=O)[O-])cc34)cc2)CC1` here?
Answer: 87.8%

Question: For `CCOC(=O)c1ccc(N=Cc2sc(=O)[nH]c2O)cc1`, which growth is on record?
Answer: 98.6%

Question: `CS(=O)(=O)c1nccc(-c2c(-c3ccc(OCCc4ccccc4)cc3)nc3sccn23)n1` was tested. Which growth did it give?
Answer: -81.5% (active)

Question: With `O=C(Nc1ccccc1O)c1ccc(Oc2cccc(C(=O)Nc3ccccc3O)c2)cc1` as the compound, how does the growth read?
Answer: -27.2% (active)

Question: With `CNC(=O)c1c(NC(=O)c2cccc(C(F)(F)F)c2)sc2c1CCC(=O)C2` as the compound, how does the growth read?
Answer: -28% (active)

Question: Which growth does the source give for `Cc1oc(-c2ccccc2Cl)cc1C(=O)Nc1ccc(S(N)(=O)=O)cc1` here?
Answer: 109%

Question: With `CN1CCN(c2ccc(Nc3c4ccccc4nc4ccccc34)cc2)CC1` as the compound, how does the growth read?
Answer: 102%

Question: How did the growth turn out when `Cc1cc(C)c(NC(=O)c2sc3nc4c(cc3c2N)CCCC4)c(C)c1` was run?
Answer: 47.9%

Question: `C=C(C)C(=O)O[C@H]1C[C@@]2(C)OC(=CC2=O)[C@H](C)[C@H](O)[C@H]2OC(=O)C(=C)[C@@H]21` was tested. Which growth did it give?
Answer: 24.7%

Question: How did the growth turn out when `COc1ccc(/C=N/NC(N)=S)c(OC)n1` was run?
Answer: 86.4%

Question: Which growth does the source give for `CCCCCCCCCCCCOc1ccccc1C=O` here?
Answer: 91.3%

Question: For `COc1cc(/C=C2\CN(C)C/C(=C\c3cc(CN4CCOCC4)c(O)c(OC)c3)C2=O)cc(CN2CCOCC2)c1O`, which growth is on record?
Answer: 38.8%

Question: With `CC1(C)c2[nH]c3ccccc3c2C[C@]2(C)[C@H]3CC=C4[C@@H]5C[C@@](C)(C(N)=O)CC[C@]5(C)CC[C@@]4(C)[C@]3(C)CC[C@@H]12` as the compound, how does the growth read?
Answer: 21.7%

Question: With `Cc1ccc(S(=O)(=O)c2nc(-c3ccccc3)oc2SCC(N)=O)cc1` as the compound, how does the growth read?
Answer: 91.7%

Question: With `CC1=NN(c2ccccc2Cl)C(=O)/C1=C\c1cn(S(=O)(=O)c2ccc(C)cc2)c2ccccc12` as the compound, how does the growth read?
Answer: 119%

Question: `Oc1ccc(N=Cc2ccccc2)cc1` was tested. Which growth did it give?
Answer: 53.9%

Question: `CCCCCC(C)c1ccc(O)c(C)c1` (stereo not given) was tested. Which growth did it give?
Answer: 101%

Question: With `CCN(CC)Cc1cc(Nc2c3ccccc3nc3cc(Cl)ccc23)ccc1O` as the compound, how does the growth read?
Answer: -72.4% (active)

Question: For `COc1ccc(/C=C/C(=O)c2ccc(NC(=O)CSc3nnc(-c4ccc(Cl)cc4)n3-c3ccccc3)cc2)cc1`, which growth is on record?
Answer: 94.8%

Question: `CC1C(=NC(=O)c2cnccn2)C(C)C(c2ccc(Cl)cc2)NC1c1ccncc1` (stereo not given) was tested. Which growth did it give?
Answer: 92.9%

Question: `O=C(Nc1ncc(Cc2cccc(C(F)(F)F)c2)s1)C1COc2ccccc2O1` (stereo not given) was tested. Which growth did it give?
Answer: 77.4%

Question: With `Cc1ccc(NC(=O)/C=C/c2ccccc2)c(C(N)=O)c1` as the compound, how does the growth read?
Answer: 22.5%

Question: Which growth does the source give for `CS(=O)(=O)c1ccc(-c2nn(-c3ccccc3)cc2/C=N/NC(=O)c2nc(N)n[nH]2)cc1` here?
Answer: 98.2%

Question: Which growth does the source give for `COc1cc(N2C(=O)[C@H](O)C2c2ccc(SC)cc2)cc(OC)c1OC` (stereo not given in full) here?
Answer: 3.3% (active)

Question: How did the growth turn out when `CCCS(=O)(=O)Nc1cccc(Nc2ncnc3cc(NC(=O)CCl)ccc23)c1Cl` was run?
Answer: -41.8% (active)

Question: With `COC(=O)[C@]12CC[C@@H](C)[C@H](C)[C@@H]1C1=CC[C@@H]3[C@@]4(C)C[C@@H](OC(C)=O)[C@H](OC(C)=O)[C@@](C)(COC(C)=O)[C@@H]4[C@H](O)C[C@@]3(C)[C@]1(C)CC2` as the compound, how does the growth read?
Answer: -6.62% (active)

Question: How did the growth turn out when `COc1cc(CNC(=O)C2CSC3(C)c4ccccc4C(=O)N23)cc(OC)c1OC` (stereo not given) was run?
Answer: 89.6%

Question: With `CCCCC[C@H]1C/C=C2/C(=O)C(Cl)=C[C@@H]2C/C=C\CCCC(=O)O1` as the compound, how does the growth read?
Answer: -26.7% (active)

Question: `COc1ccc2c(c1)/C(=C\c1sc(=S)[nH]c1O)C(C(=O)O)=N2` was tested. Which growth did it give?
Answer: 98.2%

Question: `CSc1nc(N)c2c(n1)NC(c1ccccc1)C1CCc3ccccc3C1=N2` (stereo not given) was tested. Which growth did it give?
Answer: 76.4%

Question: For `COc1cccc(Cn2cc3c(c2)-c2oncc2CC3)c1`, which growth is on record?
Answer: 1.66% (active)

Question: Which growth does the source give for `COc1ccc(-c2cc(-c3ccccc3)nc(SCCCCCC(=O)NO)n2)cc1` here?
Answer: 64.8%

Question: For `C=C1C(=O)O[C@H]2[C@H]1CC/C(COC(=O)NCc1cccc(OC)c1)=C\CC[C@@]1(C)O[C@@H]21`, which growth is on record?
Answer: -13.2% (active)

Question: How did the growth turn out when `CN(C)c1ccc2c(c1)OC(N)=C(C#N)C2c1ccc2c(c1)CCO2` (stereo not given) was run?
Answer: 18.3%

Question: With `COc1cc(/C=C2\CCCC3=C2N=C2SC(C)=CN2C3c2cc(OC)c(OC)c(OC)c2)cc(OC)c1OC` (stereo not given) as the compound, how does the growth read?
Answer: -20.7% (active)

Question: `COc1ccc2nc3nc4ccc[nH]c4cc3c2c1` was tested. Which growth did it give?
Answer: -36.6% (active)
